# Screening results deposited in PubChem by several laboratories.
# Sampled rows, rich in hits. Any-hit rate of the full collection: about 1.3%.
# NCOA3 inh – inhibits human SRC3 coactivator | Q9Y6Q9 | HEK293 GAL4-SRC3 luciferase reporter, luminescence | inhibition, % at 3.6 µM | 0.17% of 360,000 active | AID 588352;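 active = inhibition above a per-campaign cutoff, the mean of all compounds plus 3 SD, cut at about 60% in these data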;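 note: 0% = DMSO-treated cells and 100% = gossypol-treated cells at 36 µM; higher means less SRC3-driven luciferase light from the GAL4 reporter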
# NR5A2 inv ag – NR5A2 inverse agonism in reporter assay; O00482; HEK293T StAR-luciferase reporter, LRH-1 transfected, 24 h; inhibition, % at 3.6 µM; 0.13% of 360,000 active; AID 602396;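 active = inhibition above the mean inhibition of all tested compounds plus 3 SD, cut at about 73% in these data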;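 note: 0% = DMSO wells and 100% = reporter-only cells lacking LRH-1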
# Target sequence (O00482 whole entry, looked up): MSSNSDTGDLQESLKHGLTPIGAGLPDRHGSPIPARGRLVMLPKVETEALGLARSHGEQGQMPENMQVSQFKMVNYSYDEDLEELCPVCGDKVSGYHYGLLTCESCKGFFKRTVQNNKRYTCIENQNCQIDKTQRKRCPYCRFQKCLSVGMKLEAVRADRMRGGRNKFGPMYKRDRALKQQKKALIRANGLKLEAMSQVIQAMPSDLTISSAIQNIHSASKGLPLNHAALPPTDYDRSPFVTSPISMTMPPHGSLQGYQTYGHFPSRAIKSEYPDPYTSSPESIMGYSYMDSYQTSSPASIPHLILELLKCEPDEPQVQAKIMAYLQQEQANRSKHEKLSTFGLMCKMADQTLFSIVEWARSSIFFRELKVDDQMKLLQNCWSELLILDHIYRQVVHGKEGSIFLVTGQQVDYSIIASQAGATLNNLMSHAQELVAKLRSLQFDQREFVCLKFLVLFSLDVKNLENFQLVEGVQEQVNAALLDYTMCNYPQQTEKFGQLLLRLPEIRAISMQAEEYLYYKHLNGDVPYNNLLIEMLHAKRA
# SRC2 inh – inhibits human steroid receptor coactivator 2. 0.17% of 370,000 active. Q15596. HEK293 GAL4-SRC2 luciferase reporter, luminescence. inhibition, % at 9 µM. AID 651957;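 active = inhibition above the mean inhibition of all tested compounds plus 3 SD, set per campaign, cut at about 52% in these data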;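 note: 0% = DMSO treated cells and 100% = cells given Gossypol at 36 µM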
# Gli-Sufu block – Gli-Sufu pathway antagonism; AID 588413; Sufu-KO-LIGHT fibroblasts, Gli luciferase reporter luminescence; 0.74% of 340,000 active; inhibition, % at 5 µM;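 active = inhibition above about 55%, limit read from the data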;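 note: 0% = DMSO-treated cells and 100% = wells with medium but no cells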
# SRC1 inh – inhibits human SRC1 coactivator; Q15788; HEK293 GAL4-SRC1 luciferase reporter, luminescence; inhibition, % at 3.6 µM; 0.12% of 360,000 active; AID 588354;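 active = inhibition above the campaign mean plus 3 SD, with each screening campaign given its own cutoff, cut at about 60% in these data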;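 note: 0% = DMSO treated cells and 100% = gossypol at 36 µM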
# NR2F2 inh – inhibitors of human COUP-TFII (NR2F2) | HEK293T NGFI-A luciferase reporter, luminescence | AID 686940 | 0.7% of 370,000 active | inhibition, % at 8.6 µM | P24468;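 active = inhibition above a per-plate cutoff, mean inhibition of test wells between control levels plus 3 SD, cut at about 38% in these data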;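 note: cells cotransfected with COUP-TFII expression vector driving the NGFI-A reporter; 0% = median of COUP-TF2 test wells and 100% = reporter-only cells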
# VP16 Luc counter – inhibits VP16 reporter, flagging COUP-TFII antagonist hits; shares compounds with NR2F2 inh; HEK293 Gal4-VP16 luciferase reporter, luminescence; inhibition, % at 8.5 µM; 25% of 2,500 active; in the data active = inhibition above about 13%
# COUP-TFII conf – confirmation of human COUP-TFII (NR2F2) inhibitors | shares compounds with NR2F2 inh | HEK293 NGFI-A luciferase reporter, luminescence | inhibition, % at 8.5 µM | 45% of 2,500 active | AID 687008;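 active = mean inhibition over three repeats above a set limit taken from the earlier primary screen, cut at about 38% in these data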;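 note: 100% = cells given the luciferase reporter alone without the COUP-TF2 vector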
# * marks the source's active call; other numbers are inactive results; · = no result shown; ! = a repeat was not active.
SMILES,NCOA3 inh,NR5A2 inv ag,SRC2 inh,Gli-Sufu block,SRC1 inh,NR2F2 inh,VP16 Luc counter,COUP-TFII conf
COC(=O)[C@@]1(OC(C)=O)CC(OC(C)=O)[C@H](OC(C)=O)[C@H](OC(C)=O)C1Br (stereo partly specified),·,·,·,·,·,-14,·,·
C[C@@H]1OC(C2CCCCC2)N(C)[C@H]2C[C@H]3c4cc(N5CCOCC5)ccc4CCN3C[C@@H]12 (stereo partly specified),·,·,-27,·,·,-18,·,·
C=C(C)Cn1c(N2CCN(c3ccc(OC)cc3)CC2)nc2c1c(=O)n(C)c(=O)n2C,14,11,-3,29,4,41*,3,15
Cn1cnnc1Sc1nc([N+](=O)[O-])nn1C,9,-12,8,-1,13,-2,·,·
COc1cccc(Cn2c(NCC(C)C)nc3c2c(=O)n(C)c(=O)n3C)c1,11,12,-5,27,-28,3,·,·
CC(C)(C)c1ccc(S(=O)(=O)N2CCCC(C(=O)N3CCN(Cc4ccccc4)CC3)C2)cc1 (stereo unspecified),·,·,12,·,·,45*,5,29
O=C(CSc1nnc(-c2ccccc2)n1-c1ccc(Cl)cc1)Nc1ccccc1-c1ccccc1,·,·,-8,·,·,-12,·,·
COc1ccc(N2CCN(CCCNC(=O)CCc3cccc(Cl)c3)CC2)cc1,·,·,8,·,·,26,·,·
Cc1ccccc1CN1CCCCC(NC(=O)c2ccccc2C)C1=O (stereo unspecified),·,·,-8,·,·,3,·,·
CCN=c1scc(-c2ccc3c(c2)NC(=O)CO3)n1N=C1CCCC1,17,22,3,13,22,47*!,-4,53*
COc1ccc(-c2cc(C(=O)NN=C/C(C)=C/c3ccccc3)[nH]n2)cc1,·,·,-23,·,·,-39,·,·
Cc1cc(C)cc(OCC(O)CN2CCC(CN3C(=O)c4cccc5cccc(c45)C3=O)CC2)c1 (stereo unspecified),11,6,31,4,-9,73*,7,40*
CC[n+]1ccccc1/C=C1\Sc2ccc(C)cc2N1C,39,51,3,·,39,61*,9,59*
O=C(c1ccc2c(=O)n(Cc3ccc(Cl)cc3)c(=S)[nH]c2c1)N1CCOCC1,17,15,31,-17,6,39*,7,19
COC(=O)C1=C(C)N(Cc2ccccc2C(F)(F)F)C(=NCc2ccccc2)NC1c1cccc(F)c1 (stereo unspecified),·,·,20,·,·,13,·,·
COc1ccc(CCNC(=O)c2ccc(CS(=O)(=O)c3ccc(Cl)cc3)o2)cc1OC,25,31,15,2,11,49*,1,27
O=C(CN1C(=O)c2cccc3cccc1c23)N1CCN(c2ccc(F)cc2)CC1,12,-14,13,8,-3,-8,·,·
Cc1nc(N2CCN(Cc3ccc4c(c3)OCO4)CC2)c2oc3ccccc3c2n1,4,21,31,-9,-1,83*,-5,9
CC(C)(C)N(Cc1cn(CC2CCCCC2)nn1)S(=O)(=O)c1ccccc1Br,·,·,13,·,·,-15,·,·
O=C(/C=C/c1cccs1)NC(=S)NNC(=O)c1ccccc1O,80*,88*,38,-3,65*,60*,21*,63*
CCCCOc1ccc(C(=O)Nc2ccncc2)cc1,9,27,-13,29,-9,51*,-60,33
Cc1ccc2oc(/N=C(\N)NC(=O)C(C)(C)C)nc2c1,86*,83*,81*,75*,83*,93*,88*,105*
CC(C)C[C@H]1COc2cc(Br)ccc2S(=O)(=O)N1Cc1cn(Cc2ccc(C(F)(F)F)cc2)nn1,·,·,-35,·,·,-3,·,·
CCCNC(=O)c1cc(S(=O)(=O)N2CCc3ccccc32)cn1C,14,6,10,14,23,44*,-5,26
O=S(=O)(/C=C/C=C/S(=O)(=O)c1ccccc1)c1ccccc1,-92,28,50,35,-191,51*,49*,72*
CCN(CC)S(=O)(=O)c1cc(NC(=O)Cc2ccc(S(=O)(=O)N3CCOCC3)s2)ccc1Cl,22,25,32,10,14,64*,3,30
Cc1ccccc1CCNC(=O)c1ccc(Cl)c(S(=O)(=O)N2CC(C)OC(C)C2)c1 (stereo unspecified),24,10,29,14,18,67*,1,34
